# From PubChem BioAssay (EPA / NIEHS)
# Inconclusive results are not listed. Calls of active or inactive are those of the source. The calls were made as follows: active = hit-call score of the fitted dose curve at least 0.9, where 1 is the maximum; inconclusive = response in the unintended direction; inactive = score below 0.9.
# Molecular target: human RAR-related Orphan Receptor gamma (RORg), RORC (gene 6097) (UniProt P51449)
# Experiment: ATG_RORg_TRANS: Attagene TRANS-FACTORIAL HepG2 Assay for human RAR-related Orphan Receptor gamma (RORg) (AID 2283011)
# Description: ATG_TRANS is a cell-based, multiplexed-readout assay that uses HepG2, a human liver cell line, with measurements taken at 24 hours after chemical dosing in a 24-well plate.ATG_RORg_TRANS is one of 30 assay component(s) measured or calculated from the ATG_TRANS assay. It is designed to make measurements of mRNA induction, a form of inducible reporter, as detected with fluorescence intensity signals by Reverse transcription polymerase chain reaction (RT-PCR) and Capillary electrophoresis technology.Data from the assay component ATG_RORg_TRANS was analyzed into 1 assay endpoint. This assay endpoint, ATG_RORg_TRANS, was analyzed in the positive analysis fitting direction relative to DMSO as the negative control and baseline of activity. Using a type of inducible reporter, measures of mRNA for gain-of-signal activity can be used to understand the reporter gene at the transcription factor-level as they relate to the gene RORC. Furthermore, this assay endpoint can be referred to as a primary readout, because this assay has produced multiple assay endpoints where this one serves a reporter gene function. To generalize the intended target to other relatable targets, this assay endpoint is annotated to the nuclear receptor intended target family, where the subfamily is orphan.
# Human liver HepG2 cells are transiently transfected with multiple reporter transcription units (MRTUs) in 6-well plates using FuGene 6 reagent (Roche; 3 ml FuGene/1 mg DNA). The MRTU constructs are regulated by a cis-regulating element (promoter). […] A major difference between the CIS and TRANS system is that in CIS activities of endogenous TFs are measured, whereas the TRANS assay evaluates changes in activities of exogenous, chimeric NR-Gal4 proteins. […] At the end of 24 hour incubation, total RNA was isolated using TriZol reagent (Invitrogen). The isolated RNA is then reverse-transcribed using oligo(dT) primer and Mo-MLV reverse transcriptase (Invitrogen) with DNAse I (Ambion) treatment for 30 min. The one-tenth of the produced cDNA was amplified by PCR using Taq DNA polymerase (Invitrogen) and two reporter sequence-specific primers. The PCR products were fluorescently labeled by primer extension with 6-arboxyfluorescein (6-FAM) 5'-labeled reporter sequence-specific primer (2 min at 95 C, 20 s at 68 C and 10 min at 72 C) and these products were digested with 5U of HpaI (New England Biolabs) for 2h at 37 C. The fragments were purified using Qiaquick PCR columns (Qiagen), analyzed on an ABI 3130xL genetic analyzer (Applied Biosystems) with peak positions identified by using a set of X-rhodamine (ROX)-labeled MapMarker1000 molecular weight standards (BioVentures). The raw capillary electrophoresis data was processed using Attagraph software (Attagene).
# Sequence of human RAR-related Orphan Receptor gamma (RORg), RORC (gene 6097) (P51449 whole entry, looked up): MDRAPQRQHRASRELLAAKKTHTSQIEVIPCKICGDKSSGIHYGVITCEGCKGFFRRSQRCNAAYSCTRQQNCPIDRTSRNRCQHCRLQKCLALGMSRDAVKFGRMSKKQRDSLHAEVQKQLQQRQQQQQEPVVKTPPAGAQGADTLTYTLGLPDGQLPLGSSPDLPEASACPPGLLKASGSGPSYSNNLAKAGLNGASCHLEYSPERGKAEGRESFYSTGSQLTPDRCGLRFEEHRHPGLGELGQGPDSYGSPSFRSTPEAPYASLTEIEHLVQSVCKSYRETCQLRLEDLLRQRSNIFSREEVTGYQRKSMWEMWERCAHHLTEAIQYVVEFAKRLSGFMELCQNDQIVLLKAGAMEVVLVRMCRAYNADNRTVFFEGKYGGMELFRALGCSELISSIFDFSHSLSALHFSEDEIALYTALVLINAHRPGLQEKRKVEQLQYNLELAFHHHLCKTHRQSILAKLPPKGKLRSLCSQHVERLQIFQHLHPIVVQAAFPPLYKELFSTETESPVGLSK
row,Compound,outcome
1,CN(C)CCN(C)C,inactive
2,CNC(=O)N(C)c1nc2ccccc2s1,inactive
3,CC(C)(COCC1CO1)COCC1CO1 (stereo not given),inactive
4,C#CCOC(=O)/C=C(C)/C=C/CC(C)CCCC(C)C (stereo not given),inactive
5,CCCCN(CCCC)C(=S)S,inactive
6,CCOc1cc(C=O)ccc1O,inactive
7,O=C(O)CC(O)(CC(=O)O)C(=O)O,inactive
8,O=C(NC(=O)c1c(F)cccc1F)Nc1cc(Cl)c(F)c(Cl)c1F,inactive
9,CC(C)(C)c1ccccc1O,inactive
10,CN(C)[C@@H]1C(=O)C(C(N)=O)=C(O)[C@@]2(O)C(=O)C3=C(O)c4c(O)ccc(Cl)c4[C@@](C)(O)[C@H]3C[C@@H]12,inactive
11,CCCCCCCCCCBr,inactive
12,C#C[C@]1(O)CC[C@H]2[C@@H]3CCC4=CC(=O)CC[C@]4(C)[C@H]3CC[C@@]21C,inactive
13,CCOC(=O)CC(=O)CCl,inactive
14,N#Cc1ccccc1N,inactive
15,O=C(CBr)c1ccc(O)cc1,inactive
16,CS(=O)(=O)c1ccc(C(=O)C2C(=O)CCCC2=O)c(Cl)c1COCC(F)(F)F,inactive
17,CCCCCCCCCCCCCl,inactive
18,Cc1cc(Cl)ccc1N,inactive
19,CCCSP(=S)(OCC)Oc1ccc(Cl)cc1Cl (stereo not given),inactive
20,ClCCCCl,inactive

row,Compound,outcome
1,Fc1cccc(Cl)c1CCl,inactive
2,CCOP(=S)(OCC)SCSc1cc(Cl)ccc1Cl,inactive
3,COC(=O)c1cc(Oc2ccc(Cl)cc2Cl)ccc1[N+](=O)[O-],inactive
4,N#Cc1ccc(Cl)cc1,inactive
5,ClCCN1CCOCC1,inactive
6,Cc1cc(Cl)ccc1OCCCC(=O)O,inactive
7,BrCC(Br)c1ccccc1 (stereo not given),inactive
8,C[CH2][Hg][S]c1ccccc1C(=O)O,inactive
9,CCCCOC(=O)COC(=O)c1ccccc1C(=O)OCCCC,inactive
10,C1CN2CCN1CC2,inactive
11,OCCCCO,inactive
12,BrCCCCBr,inactive
13,c1ccc2c(c1)Oc1ccccc1O2,inactive
14,C1CCC(C2CCCCC2)CC1,inactive
15,OC(Cc1ccccc1Cl)(Cn1cncn1)C1(Cl)CC1 (stereo not given),inactive
16,COc1ccccc1N,inactive
17,CN(CCCC(O)c1cccnc1)N=O (stereo not given),inactive
18,CC(C=O)Cc1ccc2c(c1)OCO2 (stereo not given),inactive
19,C[As+](C)(C)CC(=O)[O-],inactive
20,C=CC(=O)NC(C)(C)CC(C)=O,inactive
